CYP2C9 inh – inhibitors of human CYP2C9; P11712; CYP2C9 Supersomes, luciferin-H conversion, luminescence; inhibition, % at 5 µM; 20% of 96,000 active;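 active = blocking of liver enzyme CYP2C9 beyond about 50% at 5 µM, limit read from the data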
PTK2B oligo ant – Pyk2 (human) oligomerization antagonism | Q14289 | z-score (the deposit names both 25 µM and 10 µM) | 0.83% of 99,000 active | Q293 cells, Pyk2 FERM NanoBiT luminescence; active compounds read low;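 active = Z-score of -3 or lower, scaled per plate to the spread of control and sample wells; inactive = z-score above -3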;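 note: negative z-score means lost luminescence so less FERM oligomerization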
CYP2C19 inhib – human CYP2C19 inhibition | P33261 | 21% of 96,000 active | AID 778 | CYP2C19 Supersomes, luciferin-H EGE luminescence, 30 min | inhibition, % at 5 µM;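 active = CYP2C19 inhibition above a set limit at 5 µM in the primary screen, cut at about 50% in these data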;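 note: plate controls were negative control wells for no effect and 2.5 mM tranylcypromine positive control for full effect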
Target sequence (P33261 whole entry, looked up): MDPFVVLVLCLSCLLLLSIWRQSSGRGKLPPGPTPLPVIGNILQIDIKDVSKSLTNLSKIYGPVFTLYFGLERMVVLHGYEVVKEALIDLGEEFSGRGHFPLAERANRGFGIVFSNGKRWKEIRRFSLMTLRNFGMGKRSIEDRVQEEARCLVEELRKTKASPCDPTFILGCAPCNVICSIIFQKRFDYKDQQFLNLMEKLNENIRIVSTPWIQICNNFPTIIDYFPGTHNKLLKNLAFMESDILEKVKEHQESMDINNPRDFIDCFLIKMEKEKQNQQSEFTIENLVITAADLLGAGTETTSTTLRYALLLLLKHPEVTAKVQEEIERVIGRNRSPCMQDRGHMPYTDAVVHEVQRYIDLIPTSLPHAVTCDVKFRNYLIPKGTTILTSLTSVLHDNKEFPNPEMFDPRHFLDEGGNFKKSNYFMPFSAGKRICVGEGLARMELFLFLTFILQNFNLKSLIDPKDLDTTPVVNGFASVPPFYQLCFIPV
CYP2C9 act – increases human cytochrome P450 2C9 activity | P11712 | recombinant CYP2C9, luciferin-H conversion, luminescence; active compounds read high; factor 1 = untreated enzyme, 0 = blocked | activation factor at 5 µM | 1.4% of 96,000 active | AID 1024;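 active = activation factor of 2 or more for CYP2C9 at a 5 µM dose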;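 note: 0 = sulfaphenazole-blocked wells and 1 = vehicle-only wells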
CYP2C19 act – cytochrome P450 2C19 (human) activation | activation factor at 5 µM | 96,000 tested, under 10 active | recombinant CYP2C19, luciferin-H EGE luminescence; active compounds read high; 0 = fully inhibited enzyme, 1 = untreated enzyme | AID 1025;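 active = activation factor of at least 2 at 5 µM in the primary screen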;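 note: 0 = wells with 2.5 mM tranylcypromine and 1 = vehicle-only wells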
Cav32 inh – human Cav3.2 channel inhibition, primary screen; Cav3.2-expressing cells, Fluo-4 calcium fluorescence FDSS; active compounds read low; B-score at 10 µM; AID 449739; O95180; 4% of 100,000 active;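 active = single-dose well whose peak fluorescence ratio is a statistical outlier from its plate by either plate-standardised score or position-corrected B-score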
Numbers without * were called inactive; / = not tested or not shown. Compounds with a hit are over-represented: about 27% of the library has one in this group of screens.

SMILES	CYP2C9 inh	PTK2B oligo ant	CYP2C19 inhib	CYP2C9 act	CYP2C19 act	Cav32 inh
COC(=O)C1=C(C)N(C)C(C)=C(C(=O)OC)C1c1ccc(F)c(Br)c1	94.4*	-3.2*	64.9*	0.1	0.4	-6.84*
COc1cccc(CN2C[C@]34C=C[C@@H](C[C@@H]3S2(=O)=O)O4)c1	/	/	/	/	/	0.45
COc1ccc(N=C2S/C(=C\c3ccc(N4CCOCC4)o3)C(=O)N2CCc2c[nH]c3ccccc23)cc1	64.4*	-2.38	32.0	0.4	0.7	-2.7
O=C(CCCNC(=O)/C(=C\c1ccc(F)cc1)NC(=O)c1ccccc1)OCc1ccccc1	45.9	0.2	63.1*	0.5	0.4	-2.59
CCOC(=O)N1CCC2(CC1)C(C#N)=C(N)Oc1n[nH]c(C)c12	33.4	0.22	50.0*	0.7	0.5	/
COCCNC(=O)CN(c1cc(Cl)ccc1OC)S(C)(=O)=O	9.5	0.51	6.6	0.9	0.9	-3.41
CC(=O)OC1COC(N2CCc3cc([N+](=O)[O-])ccc32)C(OC(C)=O)C1OC(C)=O (configuration not stated)	80.6*	-0.23	72.3*	0.2	0.3	0.196
CCN(C1CCCCC1)S(=O)(=O)c1ccc(S(=O)(=O)NCCc2ccncc2)cc1	99.5*	-0.76	95.8*	0	0	-0.905
CCc1ccc(N(C(=O)c2ccco2)C(C(=O)NC2CCCC2)c2ccco2)cc1 (configuration not stated)	/	-0.92	/	/	/	-1.95
NS(=O)(=O)c1ccc(NCc2ccccc2OCc2ccc(F)cc2)cc1	77.6*	-0.65	30.8	0.2	0.7	-3.14
CCOC(=O)N1CCN(S(=O)(=O)c2ccc(C)cc2)C1c1ccc(OC)cc1 (configuration not stated)	-15.6	-0.28	73.8*	1.2	0.3	/
Cn1c(Cc2csc(N)n2)nnc1SCC(=O)NCc1ccccc1	2.0	0.09	8.5	1	0.9	-0.59
COc1ccc(C(=O)C(CN2CCCC2)c2ccccc2)cc1 (configuration not stated)	17.7	0.34	16.9	0.8	0.8	0.369
O=C(/C=C/c1ccccc1Cl)c1cccnc1	13.0	-0.91	54.5*	0.9	0.5	-0.806
CC(C)N(Cc1nc(-c2ccc(Cl)cc2)no1)C(=O)c1cccs1	89.1*	-1.19	78.1*	0.1	0.2	-2.17
CCCCOC(=O)c1ccc(O)cc1	/	/	/	/	/	-0.436
O=C(CCNS(=O)(=O)c1ccc(Br)s1)N1CCCCC1	-66.4	1.01	67.8*	1.7	0.3	0.598
COC(=O)CCN(C1CCCCC1)S(=O)(=O)c1ccc(S(=O)(=O)NC2CCCCC2)cc1	100.0*	-0.98	97.4*	0	0	-5.86*
Cc1ccc(NC(=O)COC(=O)C2CC2C)c(S(=O)(=O)N2CCCCC2)c1 (configuration not stated)	51.1*	0.48	74.2*	0.5	0.3	-1.05
COc1ccc(-c2nnn(CCC(=O)O)n2)cc1	34.8	0.46	0.0	0.7	1	0.436
CCOC(=O)CSc1nnc([C@H](CC(C)C)NC(=O)OC(C)(C)C)o1	/	0.19	/	/	/	0.236
Cc1ccc(NC(=O)c2cnn(-c3ccccc3)c2NC(=O)c2ccco2)cc1	34.7	-0.61	14.4	0.7	0.9	/
O=C(CN1CCC(n2nnc3cc(F)ccc32)CC1)NC1CC1	4.7	-0.32	9.2	1	0.9	0.42
Cc1cc(C(=O)CN2C(=O)C3CC=CCC3C2=O)c(C)n1-c1ccccc1 (configuration not stated)	23.8	-0.06	32.8	0.8	0.7	-0.512
Cc1ccc(S(=O)(=O)Cc2ccc(C(=O)NCc3ccc4c(c3)OCO4)o2)cc1	98.2*	1.01	84.3*	0	0.2	-1.57
SMILES	CYP2C9 inh	PTK2B oligo ant	CYP2C19 inhib	CYP2C9 act	CYP2C19 act	Cav32 inh
O=C(Nc1ccc2nc(-c3cccs3)c(-c3cccs3)nc2c1)NC1CC1	49.7	0.63	20.9	0.5	0.8	0.181
COc1cc(O)c(C(CC(=O)N2CCCC(C)C2)c2cc(OC)c(OC)c(OC)c2)c(OC)c1 (configuration not stated)	/	/	/	/	/	0.462
COc1ccc(C)cc1S(=O)(=O)Nc1ccccc1C	62.5*	-0.35	85.3*	0.4	0.1	/
O=C(NCc1ccco1)C1CN(S(=O)(=O)c2ccccc2)CCN1S(=O)(=O)c1ccccc1 (configuration not stated)	50.5*	1.02	56.3*	0.5	0.4	0.674
CCn1ccnc1C(O)c1ccccc1OC (configuration not stated)	/	0.44	/	/	/	0.0345
O=C(Cc1cccs1)N(Cc1cccs1)C1(C(=O)NC2CCCCC2)CCCCC1	-19.2	-4.52*	-6.5	1.2	1.1	-5.52*
O=c1[nH]nc(Sc2ncnc3sccc23)n1CCc1ccccc1	24.9	-1.73	80.3*	0.8	0.2	/
CC(=O)NC1(C(F)(F)F)C(=O)NC(C)=C1C#N (configuration not stated)	-12.9	-0.15	-17.5	1.1	1.2	0.342
CCCC(=O)NC(Nc1cc(C(F)(F)F)ccc1Cl)C(Cl)(Cl)Cl (configuration not stated)	19.7	-1.61	14.5	0.8	0.9	-1.95
O=C(CN1C(=O)CSc2ccccc21)N1CCc2ccccc21	40.1	0.74	82.1*	0.6	0.2	/
CCn1c(SCC(=O)c2cc(OC)ccc2OC)nc2c1c(=O)n(C)c(=O)n2C	24.9	/	11.3	0.8	0.9	/
C#CC1(O)CC(C)N(C)C(C)C1 (configuration not stated)	-4.8	0.82	-6.6	1	1.1	0.953
Cn1cnnc1Sc1nc2ccccc2nc1NS(=O)(=O)c1ccccc1	96.6*	-0.79	6.9	0	0.9	-0.0421
COc1ccc(C(=O)Nc2ccc(Cl)cc2C(=O)NCc2ccco2)cc1	/	-2.85	/	/	/	/
c1ccc(-c2ccc(-c3cn4c(n3)CCC4)cc2)cc1	-4.2	-0.58	10.4	1	0.9	-0.0885
c1coc(CN(Cc2ccco2)c2ncnc3c2oc2ccccc23)c1	/	-2.04	/	/	/	-3.74
O=C1CN(C(=O)CN2CCCC2)C(c2ccccc2)c2cc(Br)ccc2N1 (configuration not stated)	25.0	0.8	29.7	0.8	0.7	1.68
COC(=O)C1=C(C)N(C)C(=O)NC1c1cc(Cl)c(O)c(OC)c1 (configuration not stated)	56.1*	-0.54	36.5	0.4	0.6	0.782
Cc1ccc(CN2CCSc3ccc(C(=O)N4CCN(c5ncccn5)CC4)cc32)cc1	92.6*	-0.1	97.0*	0.1	0	-2.46
Clc1ccc(/C=C/c2nc3ccccc3[nH]2)cc1	15.2	-0.55	35.7	0.8	0.6	-0.0532
Nc1n[nH]c(S(=O)(=O)CCCc2ccccc2)n1	33.8	1	69.9*	0.7	0.3	0.107
O=C(NCc1cccs1)Nc1ccc2c(c1)OCO2	17.2	0.24	52.0*	0.8	0.5	0.527
